Inconclusive results are not listed. Active and inactive are the calls of the source.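 How the source made its calls, unless noted: active means response below a set limit, under 55% cells CD8-positive and vesicle-bound, and CD8 cells' 90th-percentile brightness under 279; inactive means the rest.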
Tests used:
[1] = yeast TOR pathway RPL19A-GFP modulators, primary screen, cell-based, S. cerevisiae, multiplex flow cytometry (AID 1862; in the data active means percent of DMSO control GFP below about 86%;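 further: lower values mimic rapamycin by blocking the RPL19A rise seen in DMSO cells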); conditions: S. cerevisiae RPL19A-GFP strain, flow cytometry fluorescence, 3 h; at 10 µM; stronger effect = lower value
[2] = modulators of CIT2-GFP expression in yeast, primary screen, S. cerevisiae, GFP fusion, multiplex flow cytometry (AID 1870;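 active means percent response above a set limit, the screen-wide mean plus 3 SD, cut at about 130% in these data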;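 further: barcoded CIT2-GFP strain pooled with four other GFP strains with rapamycin as positive control; median GFP fluorescence per well over plate mean of DMSO wells so 100% = DMSO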); conditions: 3 h, at 10 µM, stronger effect = higher value
[3] = modulators of LAP4-GFP expression in yeast, primary screen, S. cerevisiae, multiplex flow cytometry (AID 1873;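 active means GFP signal, as percent of the solvent control, above the screen mean plus 3 SD, about 149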); conditions: 3 h, at 10 µM, stronger effect = higher value
[4] = modulators of AGP1-GFP expression in yeast TOR pathway, primary screen, cell-based, multiplex flow cytometry, S. cerevisiae (AID 1887;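 active means GFP signal above the screen-wide mean plus 3 SD, that is over about 124.5% of the solvent control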;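 further: AGP1-GFP fusion strain of S. cerevisiae within a five-strain barcoded multiplex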); conditions: 3 h, at 10 µM, stronger effect = higher value
[5] = inhibitors of CD8+ T cell-vesicle binding, pilot screen, LFA-1/ICAM-1 modulator project, MLPCN validation set, flow cytometry (AID 2523); conditions: 2C mouse CD8+ T cells, at 7 µM, stronger effect = lower value; double positive events: measured here: CD8+/vesicle+ event percentage;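 on vesicle binding response: mean PE anti-B7-1 fluorescence of CD8+ cells relative to row control; 100% = QL9-loaded vesicles with DMSO vehicle in the same plate row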
[6] = molecular target: Integrin beta-1 (Homo sapiens) + Integrin alpha-4 (Homo sapiens) (UniProt P13612+P05556); test: inhibition of HUTS-21 binding to VLA-4, pilot screen, VLA-4 allosteric modulator project, U937 cells, HUTS-21 mAb, flow cytometry, validation set (AID 2674;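 active means inhibition above 50%, about 3 SD of the validation set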;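 further: antibody binding induced by the VLA-4 ligand LDV present at three times its Kd; 0% = LDV ligand with antibody and no compound and 100% = antibody without LDV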); conditions: HUTS-21 LIBS mAb binding, at 6.7 µM, stronger effect = higher value, binding induced by LDV ligand
Integrin beta-1 (Homo sapiens) + Integrin alpha-4 (Homo sapiens), sequence (P05556 whole entry, looked up): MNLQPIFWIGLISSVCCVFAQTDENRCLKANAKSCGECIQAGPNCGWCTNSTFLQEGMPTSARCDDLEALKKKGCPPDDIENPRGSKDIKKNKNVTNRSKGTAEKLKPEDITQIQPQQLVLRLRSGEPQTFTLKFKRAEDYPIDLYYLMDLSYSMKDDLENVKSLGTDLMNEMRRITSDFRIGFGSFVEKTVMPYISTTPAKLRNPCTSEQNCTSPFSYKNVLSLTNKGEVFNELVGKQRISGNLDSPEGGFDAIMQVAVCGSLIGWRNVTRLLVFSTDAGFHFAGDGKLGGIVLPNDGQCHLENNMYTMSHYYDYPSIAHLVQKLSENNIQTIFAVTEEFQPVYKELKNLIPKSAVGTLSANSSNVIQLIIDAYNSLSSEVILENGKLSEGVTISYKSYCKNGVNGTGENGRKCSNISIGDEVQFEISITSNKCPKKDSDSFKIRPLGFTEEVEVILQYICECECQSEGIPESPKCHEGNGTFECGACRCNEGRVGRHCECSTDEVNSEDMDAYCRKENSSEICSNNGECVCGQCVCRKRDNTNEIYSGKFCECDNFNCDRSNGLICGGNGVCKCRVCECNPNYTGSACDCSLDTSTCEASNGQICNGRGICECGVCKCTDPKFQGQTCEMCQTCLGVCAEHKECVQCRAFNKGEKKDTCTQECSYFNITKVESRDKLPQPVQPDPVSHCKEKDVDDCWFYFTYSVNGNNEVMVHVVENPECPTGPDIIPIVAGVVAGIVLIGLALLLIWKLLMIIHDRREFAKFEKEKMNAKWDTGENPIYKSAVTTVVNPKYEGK
Integrin beta-1 (Homo sapiens) + Integrin alpha-4 (Homo sapiens), sequence (P13612 whole entry, looked up): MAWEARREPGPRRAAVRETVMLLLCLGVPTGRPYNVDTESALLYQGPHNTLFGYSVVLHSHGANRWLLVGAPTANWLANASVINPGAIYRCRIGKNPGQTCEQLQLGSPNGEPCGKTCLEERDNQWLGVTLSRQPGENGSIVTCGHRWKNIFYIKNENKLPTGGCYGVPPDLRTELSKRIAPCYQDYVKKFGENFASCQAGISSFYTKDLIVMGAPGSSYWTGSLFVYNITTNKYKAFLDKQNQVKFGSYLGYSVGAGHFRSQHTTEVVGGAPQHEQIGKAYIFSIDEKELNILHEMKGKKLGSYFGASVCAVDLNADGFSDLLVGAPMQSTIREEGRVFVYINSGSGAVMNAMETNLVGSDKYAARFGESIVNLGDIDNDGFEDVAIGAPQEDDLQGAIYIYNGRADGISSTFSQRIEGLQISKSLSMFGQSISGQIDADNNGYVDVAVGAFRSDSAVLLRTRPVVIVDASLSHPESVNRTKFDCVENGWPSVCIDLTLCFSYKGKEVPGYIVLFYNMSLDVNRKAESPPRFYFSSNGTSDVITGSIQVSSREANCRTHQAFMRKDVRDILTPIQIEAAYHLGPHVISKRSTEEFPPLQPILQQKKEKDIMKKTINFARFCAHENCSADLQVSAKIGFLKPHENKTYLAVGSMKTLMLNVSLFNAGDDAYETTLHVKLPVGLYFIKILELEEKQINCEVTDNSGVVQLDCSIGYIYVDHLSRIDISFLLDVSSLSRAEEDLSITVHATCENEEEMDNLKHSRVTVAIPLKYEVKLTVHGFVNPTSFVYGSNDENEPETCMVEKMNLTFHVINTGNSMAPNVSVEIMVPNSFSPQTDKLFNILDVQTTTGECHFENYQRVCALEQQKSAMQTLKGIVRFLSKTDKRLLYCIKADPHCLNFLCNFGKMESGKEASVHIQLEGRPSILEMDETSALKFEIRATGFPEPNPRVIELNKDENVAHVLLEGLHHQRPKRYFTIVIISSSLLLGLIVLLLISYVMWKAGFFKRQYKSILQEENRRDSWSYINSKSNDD

[7] = superoxide lowering in aged yeast cells, pilot screen, validation compound set (AID 2706;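 active means superoxide response below 65% of plate, a cut near 3 SD across the whole screen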;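 further: yeast exposed to compound for one week at 30 degrees C before staining; 100% = mean of all compound wells on the same plate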); conditions: S. cerevisiae aging, superoxide DHE fluorescence; at 10 µM, stronger effect = lower value
[8] = molecular target: Beta-adrenergic receptor kinase 1 (Homo sapiens) (UniProt P25098); test: GRK2 binders displacing RNA aptamer, biochemical, validation, human GRK2, bead flow cytometry (AID 488806;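 active means aptamer binding inhibition above 30%, about 3 SD of noise from non-fluorescent compounds; inactive means inhibition at or below 30%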); conditions: bead-bound GRK2, FAM-aptamer displacement, at 10 µM, stronger effect = higher value
Beta-adrenergic receptor kinase 1 (Homo sapiens), sequence (P25098 whole entry, looked up): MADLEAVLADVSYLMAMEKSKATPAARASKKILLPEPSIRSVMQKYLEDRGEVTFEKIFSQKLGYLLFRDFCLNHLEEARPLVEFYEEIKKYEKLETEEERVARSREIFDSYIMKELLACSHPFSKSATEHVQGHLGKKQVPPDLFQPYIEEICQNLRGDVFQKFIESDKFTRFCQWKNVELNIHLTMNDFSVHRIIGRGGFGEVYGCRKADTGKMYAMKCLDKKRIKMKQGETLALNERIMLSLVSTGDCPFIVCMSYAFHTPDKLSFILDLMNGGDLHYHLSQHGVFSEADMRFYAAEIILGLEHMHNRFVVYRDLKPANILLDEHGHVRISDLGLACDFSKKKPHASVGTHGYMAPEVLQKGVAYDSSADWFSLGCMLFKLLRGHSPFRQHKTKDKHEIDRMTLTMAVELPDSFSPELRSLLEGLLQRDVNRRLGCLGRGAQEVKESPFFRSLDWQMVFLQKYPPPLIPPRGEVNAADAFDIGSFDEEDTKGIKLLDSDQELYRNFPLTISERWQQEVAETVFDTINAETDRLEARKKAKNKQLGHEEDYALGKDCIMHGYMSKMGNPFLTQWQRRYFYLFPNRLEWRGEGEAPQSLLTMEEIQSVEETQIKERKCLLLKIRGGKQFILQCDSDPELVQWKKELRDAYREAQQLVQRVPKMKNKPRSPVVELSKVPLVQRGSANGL

[9] = molecular target: Beta-2 adrenergic receptor (Homo sapiens) (UniProt P07550); test: beta2AR agonists driving receptor internalization, pilot screen, cell-based, FAP fluorogen, flow cytometry, validation set (AID 504459;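 active means percent response above 42, roughly 3 SD of non-fluorescent test compounds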;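 further: agonist-driven loss of surface beta2AR via internalization measured by FAP dye flow cytometry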); conditions: Am2.2-beta2AR cells, FAP surface receptor flow cytometry; at 10 µM; stronger effect = higher value
Beta-2 adrenergic receptor (Homo sapiens), sequence (P07550 whole entry, looked up): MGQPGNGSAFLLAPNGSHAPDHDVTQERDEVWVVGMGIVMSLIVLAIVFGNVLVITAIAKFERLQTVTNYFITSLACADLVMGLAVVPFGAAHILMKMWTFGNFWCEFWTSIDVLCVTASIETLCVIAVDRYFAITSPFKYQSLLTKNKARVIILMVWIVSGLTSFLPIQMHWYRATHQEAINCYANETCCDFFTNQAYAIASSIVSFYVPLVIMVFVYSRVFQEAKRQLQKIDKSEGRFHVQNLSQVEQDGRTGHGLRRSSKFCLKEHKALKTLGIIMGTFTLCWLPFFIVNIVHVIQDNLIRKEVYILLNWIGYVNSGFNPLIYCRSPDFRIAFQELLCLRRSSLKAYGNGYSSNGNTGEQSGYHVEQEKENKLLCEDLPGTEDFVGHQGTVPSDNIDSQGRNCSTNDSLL

[10] = molecular target: AP-2 complex subunit beta (Homo sapiens) (UniProt P63010); test: inhibitors of arrestin peptide binding to AP2, pilot screen, biochemical, validation set, GST-AP2 beads, flow cytometry (AID 504541;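 active means inhibition above 54%, about 3 SD of non-fluorescent compounds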;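 further: AP2 carries R879A mutation and is captured from E. coli lysate; bead-bound FITC arrestin peptide fluorescence measuring arrestin peptide binding to AP2; 0% = DMSO wells and 100% = excess unlabeled arrestin peptide control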); conditions: FITC arrestin peptide, at 10 µM, stronger effect = higher value, AP2 beta2 appendage fragment, R879A mutant
AP-2 complex subunit beta (Homo sapiens), sequence (P63010 whole entry, looked up, the tested form may be a part, one chain of several): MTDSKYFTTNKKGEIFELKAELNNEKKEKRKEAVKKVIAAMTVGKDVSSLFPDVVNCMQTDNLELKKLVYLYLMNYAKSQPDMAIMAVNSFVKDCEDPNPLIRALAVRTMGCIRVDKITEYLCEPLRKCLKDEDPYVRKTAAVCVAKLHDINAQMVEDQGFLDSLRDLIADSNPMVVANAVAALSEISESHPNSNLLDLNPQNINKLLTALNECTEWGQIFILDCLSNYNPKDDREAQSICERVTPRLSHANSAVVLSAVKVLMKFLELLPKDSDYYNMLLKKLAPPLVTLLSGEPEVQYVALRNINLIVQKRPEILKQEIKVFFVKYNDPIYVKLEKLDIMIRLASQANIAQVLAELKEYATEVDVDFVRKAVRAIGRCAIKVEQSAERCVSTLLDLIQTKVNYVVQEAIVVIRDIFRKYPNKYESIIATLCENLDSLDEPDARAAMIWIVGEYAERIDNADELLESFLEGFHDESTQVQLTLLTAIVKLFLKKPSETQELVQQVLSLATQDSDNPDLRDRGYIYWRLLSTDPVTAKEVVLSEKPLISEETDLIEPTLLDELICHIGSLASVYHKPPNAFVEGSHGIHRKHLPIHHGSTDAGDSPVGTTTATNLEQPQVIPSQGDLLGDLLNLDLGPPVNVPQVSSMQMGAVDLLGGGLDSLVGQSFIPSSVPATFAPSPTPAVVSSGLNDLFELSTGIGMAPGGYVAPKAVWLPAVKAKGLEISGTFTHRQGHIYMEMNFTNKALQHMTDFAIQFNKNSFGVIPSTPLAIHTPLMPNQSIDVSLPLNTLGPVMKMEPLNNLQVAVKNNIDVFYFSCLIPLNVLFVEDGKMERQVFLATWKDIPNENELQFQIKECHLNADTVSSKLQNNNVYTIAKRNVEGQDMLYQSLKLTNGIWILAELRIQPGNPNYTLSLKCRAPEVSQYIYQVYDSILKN

[11] = yeast V-ATPase proton transport modulators, S. cerevisiae, pHLuorin, HTS validation (AID 504600; in the data active means response above about 15%;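 further: plate controls were DMSO for no effect and reference compound for full effect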); conditions: S. cerevisiae pHLuorin cytosolic pH, at 10 µM, stronger effect = higher value
[12] = tested on: anti-desmoglein-3 scFv antibody binding to human DSG3; test: inhibitors of anti-DSG3 scFv binding to DSG3, pilot screen, biochemical, validation compound set, bead-based, flow cytometry (AID 588368;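 active means binding below the plate cutoff, the plate median minus 3 SD, with a reading above zero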;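 further: signal is the median channel fluorescence of bead-bound GFP antibody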); conditions: Protein G beads, DSG3-Fc, scFv-GFP binding, at 10 µM, stronger effect = lower value
[13] = inhibitors of fungal efflux pumps CDR1, CDR2, MDR1, pilot screen, validation compound set, multiplex, phenotypic (AID 588506;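 active means efflux inhibition above 0.42, the validation set average plus 4 SD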;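 further: Nile Red retained in cells so higher fluorescence means more efflux inhibition; 0 = negative control wells and 1 = enniatin B 25 µM full block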); conditions: S. cerevisiae pump-expressing triplex, Nile Red efflux flow cytometry; at 10 µM; stronger effect = higher value; the pumps come from Candida albicans
[14] = molecular target: ATP-binding cassette sub-family B member 6 (Homo sapiens) (UniProt Q9NP58); test: ABCB6 transporter inhibitors, pilot screen, K562-ABCB6 cells, flow cytometry, validation set (AID 588550;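 active means inhibition above the screen-wide mean plus 3 SD, about 51%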;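 further: 0% = DMSO wells and 100% = benzethonium chloride 70 µM positive control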); conditions: K562-ABCB6 porphyrin accumulation, 1 h, at 10 µM, stronger effect = higher value
ATP-binding cassette sub-family B member 6 (Homo sapiens), sequence (Q9NP58 whole entry, looked up): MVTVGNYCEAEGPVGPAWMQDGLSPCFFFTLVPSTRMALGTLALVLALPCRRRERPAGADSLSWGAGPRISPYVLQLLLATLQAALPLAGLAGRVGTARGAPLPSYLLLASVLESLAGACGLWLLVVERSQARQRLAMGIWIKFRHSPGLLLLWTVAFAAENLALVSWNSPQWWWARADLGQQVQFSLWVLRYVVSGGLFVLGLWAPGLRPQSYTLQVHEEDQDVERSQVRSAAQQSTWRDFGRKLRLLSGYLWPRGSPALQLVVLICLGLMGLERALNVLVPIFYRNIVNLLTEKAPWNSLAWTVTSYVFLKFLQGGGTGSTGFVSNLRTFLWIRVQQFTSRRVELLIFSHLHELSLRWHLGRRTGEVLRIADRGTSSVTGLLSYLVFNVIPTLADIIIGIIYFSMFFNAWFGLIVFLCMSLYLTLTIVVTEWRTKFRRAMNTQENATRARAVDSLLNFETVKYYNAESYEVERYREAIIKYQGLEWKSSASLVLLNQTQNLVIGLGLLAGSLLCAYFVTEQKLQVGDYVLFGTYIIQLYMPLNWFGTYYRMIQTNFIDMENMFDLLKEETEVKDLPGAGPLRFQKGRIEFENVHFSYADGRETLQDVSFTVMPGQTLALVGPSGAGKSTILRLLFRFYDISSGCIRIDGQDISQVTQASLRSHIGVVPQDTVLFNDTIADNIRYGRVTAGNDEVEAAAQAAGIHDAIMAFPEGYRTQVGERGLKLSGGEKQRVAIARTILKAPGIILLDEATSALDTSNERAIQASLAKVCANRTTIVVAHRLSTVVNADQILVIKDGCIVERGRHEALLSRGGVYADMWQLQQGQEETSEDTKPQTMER

[15] = promoters of myeloid differentiation in arrested cells, primary screen, cell-based, GFP/MAC1 double positive, flow cytometry, validation set (AID 588685;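 active means differentiation response of at least 50%, scaled between solvent and reference control, from cells with both markers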;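 further: compound exposure lasts four days before antibody staining and flow analysis; 0% = DMSO wells and 100% = 5 µM fulvestrant positive control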); conditions: ER-HoxA9 marrow cells, stronger effect = higher value, normalized: vehicle 0, fulvestrant 100
[16] = modulators of MEP2-GFP levels in yeast, primary screen, S. cerevisiae, multiplex flow cytometry (AID 1867;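 active means GFP response, as percent of the DMSO control, above the screen-wide mean plus 3 SD, about 139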;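 further: median GFP channel fluorescence of barcode-gated MEP2-GFP cells measured by flow cytometry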); conditions: S. cerevisiae MEP2-GFP strain, 3 h, at 10 µM, stronger effect = higher value, 100% means same as DMSO wells

Compound | percent of DMSO control GFP [1] | percent response of DMSO control [2] | GFP response vs DMSO [3] | GFP response, % of DMSO [4] | double positive events [5] [%] | vesicle binding response [5] | inhibition [6] | superoxide response (% of plate) [7] | aptamer binding inhibition [8] | response [9] | inhibition [10] | response [11] | binding (% of control) [12] | efflux inhibition (fraction of control) [13] | inhibition [14] | differentiation response [15] | GFP response vs DMSO [16]
COc1ccc(CCN(C)CC(=O)Nc2cc(C)nc3ccccc23)cc1OC | 108% (inactive) | 104% (inactive) | 94% (inactive) | 94.9% (inactive) | 71.8 | 193% (inactive) | 10.5% (inactive) | 103% (inactive) | 1% (inactive) | 7.03% (inactive) | -0.03% (inactive) | -0.15% (inactive) | 96.8% (inactive) | 0.05 (inactive) | 5% (inactive) | 5.6% (inactive) | 
CCCCC/C=C\C[C@H](O)/C=C/c1cccc(C[C@H](O)CCCCO)n1 | 97.9% (inactive) | 111% (inactive) | 75.9% (inactive) |  | 52.3 | 41.1% (active) | -3.24% (inactive) | 116% (inactive) | 1% (inactive) | -7.36% (inactive) | -4.61% (inactive) | 1.37% (inactive) | 103% (inactive) | 0.16 (inactive) | 10% (inactive) | -2.46% (inactive) | 111% (inactive)
CC1CCCc2sc3ncn(N)c(=N)c3c21 (stereo not drawn) | 103% (inactive) | 105% (inactive) |  | 87.1% (inactive) | 62.2 | 246% (inactive) | -3.16% (inactive) | 94.2% (inactive) | 4% (inactive) | 31.1% (inactive) | -3.27% (inactive) | 3.56% (inactive) | 98.2% (inactive) | -0.24 (inactive) | 7% (inactive) | -4% (inactive) | 
CC(=O)OCC1OC(n2ccc(=O)[nH]c2=O)C(O)C1O (stereo not drawn) | 100% (inactive) | 122% (inactive) | 102% (inactive) | 101% (inactive) | 60.2 | 42.8% (inactive) | -12.9% (inactive) | 97.6% (inactive) | 1% (inactive) | -2% (inactive) | -6.88% (inactive) | -3.65% (inactive) | 97.7% (inactive) | -0.26 (inactive) | 9% (inactive) | -1.71% (inactive) | 
COc1ccc(-c2nc(C)c(C(C)=O)n2O)cc1OC | 92.6% (inactive) | 114% (inactive) | 78.1% (inactive) |  | 52.4 | 110% (inactive) | 5.49% (inactive) | 97.4% (inactive) | 2% (inactive) | -10.4% (inactive) | -13.1% (inactive) | 1.53% (inactive) | 103% (inactive) | 0.01 (inactive) | 11% (inactive) | 0% (inactive) | 106% (inactive)
Cc1cc(C)c2c(CCl)cc(=O)oc2c1 | 98.7% (inactive) | 107% (inactive) | 127% (inactive) | 115% (inactive) | 60.3 | 174% (inactive) | 33.8% (inactive) | 93% (inactive) | -2% (inactive) | -0.73% (inactive) | 2.3% (inactive) | 63.9% (active) | 96.2% (inactive) | 0.08 (inactive) | 4% (inactive) | 4.86% (inactive) | 
COc1cc(/C=C/C(=O)N2CCCC2)cc(OC)c1OC | 106% (inactive) | 107% (inactive) | 76.9% (inactive) | 100% (inactive) | 61.5 | 29.3% (inactive) | 6.81% (inactive) | 95.8% (inactive) | 5% (inactive) | -5.19% (inactive) | -0.17% (inactive) | 0.86% (inactive) | 95.1% (inactive) | 0.02 (inactive) | -1% (inactive) | 12.9% (inactive) | 
NC12CC3CC(CC(C3)C1)C2 | 94.4% (inactive) | 111% (inactive) | 78.7% (inactive) |  | 60.2 | 195% (inactive) | -27.5% (inactive) | 96.9% (inactive) | -5% (inactive) | -15.1% (inactive) | 0.4% (inactive) | 3.04% (inactive) | 102% (inactive) | -0.24 (inactive) | 15% (inactive) | -1.64% (inactive) | 119% (inactive)
Cc1oc2ccc(OC(=O)c3cccs3)cc2c1C(=O)OC(C)C | 91.2% (inactive) | 92.5% (inactive) | 115% (inactive) | 94.9% (inactive) | 64.6 | 205% (inactive) | -4.52% (inactive) | 96% (inactive) | 1% (inactive) | -19.3% (inactive) | -7.21% (inactive) | -4.85% (inactive) | 105% (inactive) | -0.09 (inactive) | 2% (inactive) | -4.99% (inactive) | 

Source: PubChem BioAssay
